This note sets out measurements from the OligoGym collection.
Also: reference of the scale not given here.

One test concerns the target ASCL1. The experiment in a line: pooled miR-30 sensor sort-seq; sequence = guide strand. The note with it: shRNA.
For the sequence TTTGAGTTTGGACAGTAGCTGC, the sensor-assay potency score (higher = more potent) was -0.582.

Turning to TAAACCATTTGTACAAAACTTC, the sensor-assay potency score (higher = more potent) is -0.297.

TAAACCAATGTCTACAGCTTAT registered a sensor-assay potency score (higher = more potent) of -1.49.

With TACTCATCTTCTTGTTGGCCGC, the sensor-assay potency score (higher = more potent) was -0.58.

Sequence ATGCTCGTCCAGCAGCTGCTGC gave a sensor-assay potency score (higher = more potent) of -1.67.

Regarding TCCACCTTACTCATCTTCTTGT, the sensor-assay potency score (higher = more potent) was -0.496.

For the sequence TATAAAGTAAGACACATTGGTG, the sensor-assay potency score (higher = more potent) was -0.186.

As for TTTGCAGCGCATCAGTTCGGGC, the sensor-assay potency score (higher = more potent) is -1.5.

Sequence TTGACCAACTTGACGCGGTTGC showed a sensor-assay potency score (higher = more potent) of 0.134.

TTCACTGTAAACCAATGTCTAC registered a sensor-assay potency score (higher = more potent) of -1.2.

In turn, TGTCGCTTGACTTGCTTGGGCG came in with a sensor-assay potency score (higher = more potent) of -1.29.

AATACATTAACAACATTTCTAT registered a sensor-assay potency score (higher = more potent) of -0.252.

TTGGGCGCTGACTTGTGACCGC showed a sensor-assay potency score (higher = more potent) of -0.646.

Consider TTGGTGCTGAAGTACAACTGGT, for which the sensor-assay potency score (higher = more potent) is -0.518.

TAATACATTAACAACATTTCTA registered a sensor-assay potency score (higher = more potent) of 0.433.

TTACTCATCTTCTTGTTGGCCG returned a sensor-assay potency score (higher = more potent) of 0.746.

The target of another test is ASF1A. Described as above. The conditions noted are these: shRNA.
Sequence TGAAATACAAACATATGCCTTC registered a sensor-assay potency score (higher = more potent) of 0.343.

The sequence TAAAACAGAGTCTAAAACTTGA registered a sensor-assay potency score (higher = more potent) of -0.0289.

Turning to TAATAAATTCTTGTCCTCGATA, the sensor-assay potency score (higher = more potent) is -1.01.

For TCTAACATGACATTTAGTGAGT, the sensor-assay potency score (higher = more potent) was 0.228.

Turning to TTGGATTACTGCTCTCTGCATC, the sensor-assay potency score (higher = more potent) is -0.437.

Take TAATTTTCCATTCCAAGTCTTC: the sensor-assay potency score (higher = more potent) was -0.557.

Turning to TCGAAGGTGATCTCGAACTGGA, the sensor-assay potency score (higher = more potent) was -0.487.

TTACATAATAGCCAACTCTAAT showed a sensor-assay potency score (higher = more potent) of -1.16.

As to TTTGAAGCTTAGAAAAGTCTGG, the sensor-assay potency score (higher = more potent) was 0.13.

As for TTAGATGCCAAAATATTCCTTT, the sensor-assay potency score (higher = more potent) was 0.414.

As to TTGAAGCTTAGAAAAGTCTGGT, the sensor-assay potency score (higher = more potent) is -0.243.

TAACATGACATTTAGTGAGTTT returned a sensor-assay potency score (higher = more potent) of -0.448.

Another test deals with ASNSD1. The test is described as above. The conditions noted are these: shRNA.
For TTCTAGAAGAAATTCGACCCAG, the sensor-assay potency score (higher = more potent) was -0.284.

The sequence TTCTTCAATAATATTCTCCCTA came in with a sensor-assay potency score (higher = more potent) of 0.32.

On to ATTCTCTTCAGCTTCAACCTTT, for which the sensor-assay potency score (higher = more potent) was found to be 0.221.

In turn, TAAGATTATATAGTAAGTCCTC displayed a sensor-assay potency score (higher = more potent) of -0.501.

As for TTCCATAGAAACACATTGCCTC, the sensor-assay potency score (higher = more potent) worked out at 0.13.

Sequence TAAATCTTGACTGAAATGCTCA gave a sensor-assay potency score (higher = more potent) of -0.203.

In turn, TATTAGGACTGTCAGCAGCAGC came in with a sensor-assay potency score (higher = more potent) of -1.12.

In turn, TAACTCTGTCATCACGACCAAG registered a sensor-assay potency score (higher = more potent) of -0.98.

For TTTTTCACCAATTCCTCGGGGT, the sensor-assay potency score (higher = more potent) stood at 0.495.

Regarding TTTCTTGACTGCTACACTCAGG, the sensor-assay potency score (higher = more potent) is -0.64.
